Screens from PubChem BioAssay.
aSyn UTR act – Activators working through SNCA 5'UTR binding (MLPCN); alpha-synuclein 5'UTR reporter, activators screen; activity score, % (tested at 7.5 µM), hits read low; 300,000 tested, 7.1% active; in the data active means activity score below about -60%
An asterisk follows results filed as active. A selection follows.

SMILES	aSyn UTR act
CC(=O)Nc1c(O)nc(SCC(=O)Nc2ccc(C(C)=O)cc2)[nH]c1=O	-156.6*
O=C(/C(C=Nc1cccc(C(F)(F)F)c1)=C(/O)c1ccco1)C(F)(F)F	-193.8*
CN(C)/C=N/C(=S)Nc1ccc(Cl)c(Cl)c1	-66.1*
Cc1ccccc1/C=N\NC(=O)c1ccccc1-n1cccc1	-65.4*
O=C(c1csc(Nc2ccccc2Cl)n1)N1CCCC1	-117.3*
Cc1csc(N/N=C\c2cccnc2)n1	-115.9*
O=C(c1cc(-c2ccc3c(c2)OCO3)on1)N1CCCCC1	60.6
O=C(/C=C/c1ccc2c(c1)OCCO2)c1ccccc1	-136.6*
Clc1ccc(-c2nsc(N3CCOCC3)n2)c(Cl)c1	-125.7*
CC(=O)Nc1nc(C)c(-c2csc(Nc3ccccn3)n2)s1	-114.5*
O=C(COC(=O)Cn1cnc2ccccc21)Nc1ccc2c(c1)C(=O)c1ccccc1C2=O	-153.1*
COCCNC(=O)c1ccc2c(c1)ncn2-c1cccc(C)c1	-74.8*
Clc1nc2sccn2c1/C=N/n1cnc2ccccc21	-147.6*
O=C(Nc1nc2cc3c(cc2s1)OCCO3)c1ccc([N+](=O)[O-])o1	-301.1*
O=C(/C=C/Nc1ccc(F)cc1)c1ccc(Oc2ncccn2)cc1	-114.9*
CCCCNC(=O)c1nnn(-c2ccccc2)c1N	-140.0*
CC(C)(O)C#Cc1ccc(C(=O)NC2CCCCC2)s1	-97.9*
N/C(Cc1cccc2ccccc12)=N\OC(=O)Cc1cccs1	-117.5*
COc1cccc(C2=CC(c3ccc(N(C)C)cc3)n3nnnc3N2)c1 (configuration not stated)	-75.9*
NC(=O)c1ccccc1NC(=O)COc1ccc2c(c1)OCO2	-87.2*
N#CCSc1nc(-c2ccccc2)cs1	-75.4*
CCC(=O)Oc1oc(-c2ccccc2)nc1C=Nc1ccccc1OC	-63.5*
CC(=O)c1cc2c(=O)c3cc(C)ccc3oc2nc1C	-184.0*
Cc1ccc(NC(=O)c2ccccc2)cc1	-163.6*
COc1cc2c(cc1OC)CN(c1ncccc1[N+](=O)[O-])CC2	-88.2*
SMILES	aSyn UTR act
CC(=O)C1CCCN(C(=O)c2ccc3oc(CCc4ccccc4)nc3c2)C1 (configuration not stated)	-94.0*
CCn1ccnc1CNC(=O)c1ccc2oc(CCCc3ccccc3)nc2c1	-75.5*
CC(C)CC(=O)NC(c1cccs1)c1ccc2cccnc2c1O (configuration not stated)	74.0
Cc1ccc(C(=O)c2cc3ccccc3o2)cc1[N+](=O)[O-]	-119.3*
O=C1c2ccc3c4c(ccc(c24)C(=O)N1c1cccc(O)c1)C(=O)N(c1cccc(O)c1)C3=O	68.1
O=C(Nc1ccc(Br)c(C(F)(F)F)c1)c1ccccc1	-90.1*
CC1CC(C)CN(c2ncnc3c2cnn3-c2ccc(Cl)cc2)C1 (configuration not stated)	-99.0*
NC1=C(Br)C(=O)c2ccccc2C1=O	65.4
CC(=O)NCCC1CCCCN1C(=O)c1cc(COc2cc(C)ccc2C)on1 (configuration not stated)	-144.1*
COC(=O)C1=C(CN2CCCc3ccccc32)NC(=O)NC1c1ccc(F)cc1 (configuration not stated)	79.2
CCOc1ccc(Nc2nc3ccccc3n3nnnc23)cc1	-81.8*
Cc1sc(NC(=O)c2ccc(Cl)s2)c(C(N)=O)c1C	-284.4*
O=C(CSc1nnc(-c2cccnc2)o1)Nc1cccc(F)c1	-86.2*
O=C(NCc1ccco1)c1sc2cc(Cl)ccc2c1Cl	-65.9*
COc1cc(NC(=O)c2cc3sccc3n2C)cc(OC)c1	-232.3*
Cc1nn2c(nc(N3CCCCC3)c3ccccc32)c1C=O	55.3
CCCOc1cccc(-c2cc(-c3n[nH]c(=S)n3CC)c3ccccc3n2)c1	-71.6*
Cc1cc(C)n2nc(C(=O)NCCc3ccccc3)nc2n1	-72.0*
CSc1ccc(/C=C/C(=O)c2c(O)cc(C)oc2=O)cc1	-117.5*
O=C(/C=C/Nc1ccc(Oc2ccccc2Cl)cc1)c1ccco1	-183.8*
COc1ccc(-n2c(C)cc(C(=O)NC3CCCCC3)c2C)cc1	-156.4*
Cc1ccc2oc(-c3ccc(NC(=O)CC(C)C)cc3)nc2c1	-76.6*
O=C(Nc1nc(-c2cccs2)cs1)c1ccc(Cl)cc1	-88.3*
Cc1ccc(Cl)c2sc(NC(=O)C3=COCCO3)nc12	-78.9*
Cc1ccc(/C=N\NC(=O)c2ccc3c(c2)OCO3)o1	-80.6*
SMILES	aSyn UTR act
Cc1nn(Cc2ccc(Cl)cc2)c(C)c1NC(=O)c1cc(-c2ccc3c(c2)OCO3)on1	61.5
Cc1cccc(-c2nnc(-c3ccccc3)o2)c1	-126.8*
O=C(Nc1ccc(Nc2ccccc2)cc1)c1cccc(F)c1	-265.2*
CCSc1nc(N)c2c3c(sc2n1)CCC3	-89.4*
Cc1cccc(/C=C(\C(=O)C(=O)O)c2ccc3ccccc3n2)c1	-118.4*
c1ccc(Nc2nc(-c3cccs3)cs2)nc1	-165.3*
C/C(=N/OCC(=O)Nc1ccccc1)c1cccs1	-131.4*
Cc1nc(C(F)(F)F)ccc1C(=O)NCC(O)c1ccccc1 (configuration not stated)	-66.6*
COc1ccc(-c2cn3cccc(C)c3n2)cc1Br	-259.0*
CCS(=O)(=O)c1ccc2oc(Nc3ccccc3C)nc2c1	-121.9*
O=C(CSc1nc2ccccc2[nH]1)N1CCCCC1	-135.8*
O=C(CSc1nnc(-c2ccccc2)o1)N1CCCC1	-102.0*
Cc1ccc(-c2noc(CSc3nc(N)cc(N)n3)n2)cc1	-191.2*
O=C(Nc1cnc2ccccc2c1)c1ccco1	-94.9*
FC(F)Sc1ccc(NC(=S)NC2CCCCC2)cc1	-109.3*
Cc1cc(C(=O)CSc2cccc[n+]2[O-])c(C)n1-c1ccc(Br)cc1	-150.0*
CCCC(=O)Nc1ccc(-c2nc3cc(C)c(C)cc3o2)c(O)c1	-129.0*
COc1cccc(/C=C/C(=O)c2ccc3c(c2)OCCO3)c1OC	-306.9*
Cc1ccc(NC(=O)Nc2ccc3c(c2)OCO3)c(Br)c1	-117.0*
Cc1cc2nc3c(nc2cc1C)CCCC3	-177.5*
COc1ccc2c(c1)CCc1c(C(=O)N3CCOCC3)noc1-2	-161.8*
O=c1c2ccccc2nnn1COc1ccc(F)cc1Cl	-117.7*
COc1ccc(-c2cc(C(=O)N3CCCCCC3)no2)cc1OC	-123.6*
CCOC(=O)c1sc(NC(=S)NC(=O)C23CC4CC(CC(C4)C2)C3)cc1C	-103.9*
Cc1nc2ccccc2c(=O)n1NC(=O)/C=C/c1ccccc1Cl	-138.4*
SMILES	aSyn UTR act
O=C(/C=C/c1ccc(-c2ccccc2[N+](=O)[O-])o1)c1ccco1	-135.9*
COc1ccc(-c2nc3ccc([N+](=O)[O-])cc3[nH]2)cc1	-63.4*
COCCn1c(C)cc(C(=O)COC(=O)c2ccc([N+](=O)[O-])o2)c1C	-90.2*
N/C(=N\OC(=O)Cc1cccs1)c1ccc(Br)cc1	-105.6*
CC1(C)Cc2c(sc(NC(=O)COc3ccc(Cl)cc3Cl)c2C(N)=O)C(C)(C)N1	62.1
CC(C)(C)CC(=O)Nc1ccc(-c2cn3cccnc3n2)cc1	-80.0*
CCN(CC)S(=O)(=O)c1ccc(-c2cn3cc(Cl)ccc3n2)cc1	-91.5*
